Data from PubChem BioAssay (NCI).
Compounds without any hit were thinned out: in the full panel of roughly 83,000, 20% have a hit.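 Cells were grown in 96-well plates and exposed to the test compound at a single concentration for 48 hours; results are reported as percent growth, with values below 10 considered active.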 Unmarked numbers belong to inactive results. Activity calls are given as the source filed them.

What was measured:
Assay in all cases: NCI-60 one-dose screen, 48 h (100 = growth as untreated, 0 = no growth, -100 = all killed)
Settings in all cases: 10 µM
NCI-H23 lung = tested on: NCI-H23 lung
NCI-H226 lung = tested on: NCI-H226 lung
NCI-H322M lung = tested on: NCI-H322M lung
HOP-62 NSCLC = tested on: HOP-62 NSCLC
NCI-H460 lung = tested on: NCI-H460 lung
HOP-92 NSCLC = tested on: HOP-92 NSCLC
A549/ATCC NSCLC = tested on: A549/ATCC NSCLC
786-0 renal = tested on: 786-0 renal
COLO 205 colon = tested on: COLO 205 colon

Row | Compound | growth (NCI-H23 lung) | growth (NCI-H226 lung) | growth (NCI-H322M lung) | growth (HOP-62 NSCLC) | growth (NCI-H460 lung) | growth (HOP-92 NSCLC) | growth (A549/ATCC NSCLC) | growth (786-0 renal) | growth (COLO 205 colon)
1 | N#Cc1ccc(-c2nn(-c3ccc(C(=O)O)cc3)cc2CNc2ccc(Cl)cc2)cc1 | 73.3% | 85% | 88.8% | 81.3% | 93.1% | 133% | 84.6% | 87.2% | 142%
2 | CCCCCCCCCCCCCCCCCCCC(=O)NCCc1c[nH]c2ccc(OC(=O)NOCCOCCOCCOCCOCCOCCOCCOCCOCCOCCOCCOCCOCCOCCOCCOCCOCCOCCOCCOCCOCCOCCOC)cc12 | 9.6% (active) | -23.3% (active) | -8.92% (active) | -30.7% (active) | 16% | -17.5% (active) | 8.54% (active) | 35.4% | -100% (active)
3 | COc1ccc(-c2nc(Nc3ccccc3S(N)(=O)=O)c3ccccc3n2)cc1 | -0.0975% (active) | -43% (active) | 35.1% | 77.7% | -24.9% (active) | 4.23% (active) | -2.67% (active) | -16.5% (active) | 75.9%
4 | Cc1ccc(-c2cc(C(=O)N=Nc3c(O)[nH]c4ccccc34)c3ccccc3n2)cc1 | 31.8% | 47% | 69.8% | 66.2% | -35.8% (active) | 21.6% | 2.51% (active) | 35.8% | -5.04% (active)
5 | C=C[C@@]12CN3CC[C@]1(O)[C@@](C(=O)OC)(CO2)c1[nH]c2ccccc2c1C3 | 78% | 83.1% | 93.7% | 99.5% | 87.2% | 54.9% | 87.6% | 84% | 33.7%
6 | C=C1CCC2C3(C)COC(c4cccc(F)c4)OC3CCC2(C)C1CC(O)C1=CCOC1=O (stereo unspecified) | 82.9% | 73.1% | 90.4% | 88.7% | 82.2% | 76.4% | 80.3% | 41.1% | 60.7%
7 | Cn1c(O)c(N=Nc2nc(-c3cc4ccccc4oc3=O)cs2)c2cc(Br)ccc21 | 51.2% | 52% | 84.4% | 12.1% | 92% | -14.7% (active) | 97.8% | -12% (active) | 136%
8 | O=C(Nc1cccc(C(F)(F)F)c1)c1cncc(C#Cc2cnc3ccc(N4CCOCC4)nn23)c1 | -58.7% (active) | -4.93% (active) | 5.52% (active) | 6.8% (active) | 0.042% (active) | -48% (active) | 7.95% (active) | -22.9% (active) | -48% (active)
9 | COc1ccc(N(C)c2cc(C#N)nc3ccccc23)cc1/C=C/C(=O)NO | -83.4% (active) | -39% (active) | 0.0682% (active) | -48% (active) | 0.587% (active) | -12.2% (active) | 7.16% (active) | -9.47% (active) | -34.2% (active)
10 | COc1ccc2[nH]cc(/C=N/Nc3cccc(Cl)n3)c2c1 | 64.2% | 48.4% | 71.2% | 59.3% | 47.3% | 27% | 69.8% | 25.4% | 57.5%
11 | NS(=O)(=O)c1ccc(N=Nc2c(O)n(CC(=O)Nc3ccccc3Br)c3ccccc23)cc1 | 40% | 14.4% | 50.3% | 37.6% | 26.4% | 38.7% | 19.8% | 20.1% | 5.92% (active)
12 | CC(=O)c1ccc(Nc2nc(SCCC(C)C)nc(-c3ccc(F)cc3)c2C#N)cc1 | 53.2% | 5.36% (active) | 41.4% | 41.1% | 11.4% | 3.49% (active) | 18.8% | 2.71% (active) | 77.2%
13 | Clc1ccc(/C=N/Nc2ncnc3sc4c(c23)CCN(Cc2ccccc2)C4)cc1 | 13.9% | -54.2% (active) | 22.3% | -33.5% (active) | -75.6% (active) | -59.6% (active) | -53.2% (active) | -84.8% (active) | -86.1% (active)
14 | Cc1cc(C(F)(F)F)ccc1C(=O)Nc1sc2c(c1C#N)CCC(=O)C2 | -28.3% (active) | -13% (active) | 29.8% | 1.05% (active) | 4.71% (active) | -64.4% (active) | 30% | 12.7% | -94.4% (active)
